Our source for the z-score values is PubChem BioAssay.

Values without a mark were called inactive. Calls of active or inactive are those of the source.

This experiment in a line: S. cerevisiae growth modulation with rapamycin, primary screen, strain BY4716, OD600, 96 h (AID 1091). Also: test concentration not given here. The following applies: higher = more signal, called active from +8 up or from −8 down.
For the molecule `COc1cc2c(cc1O)C(C)N(Cc1ccc([N+](=O)[O-])o1)CC2` (centres undefined), the z-score was -1.57.

Take `COCCOC(=O)N1C(=O)[C@@]2(c3cc(C#Cc4ccc(OC)cc4)ccc31)[C@H](c1ccc(O)cc1)N1[C@H](c3ccccc3)[C@H](c3ccccc3)OC(=O)[C@H]1[C@@H]2C(=O)N1CCCCCCC1`: the z-score is 1.47.

For `COc1ccc([Si](C)(C)[C@@H]2[C@@H](CC(=O)N(CCO)Cc3ccccc3)O[C@]3(C(=O)N(Cc4cccc(N5C(=O)c6cccc7cccc5c67)c4)c4ccccc43)[C@H]2C)cc1`, the z-score was 2.09.

In the case of `Cc1ccc(S[C@]2(C(=O)O)CC(=O)N(Cc3ccccc3Cl)[C@@H]2c2ccc(CO)cc2I)cc1`, the z-score was 1.21.

Take `COC(=O)C1=CC(CCCO)=CC(C2CC2)N(C)C=C1C(=O)OC` (centres undefined): the z-score is -1.62.

Turning to `COCCOC(=O)N1C(=O)[C@@]2(c3cc(C#CCC(C(=O)OC)C(=O)OC)ccc31)[C@H](C(=O)N1CCc3cc(OC)c(OC)cc3C1)[C@H]1C(=O)O[C@H](c3ccccc3)[C@H](c3ccccc3)N1[C@@H]2c1ccc(OCCO)cc1`, the z-score is 4.23.

In the case of `COc1ccc([Si](C)(C)[C@H]2[C@H](CCO)O[C@@]3(C(=O)N(Cc4cccc(N5C(=O)COc6ccccc65)c4)c4ccccc43)[C@@H]2C)cc1`, the z-score was 16.8 (active).

As to `CN(C)CCCNC(=O)[C@@]1(C)c2ccccc2C(=O)N(Cc2ccccc2)[C@H]1c1ccc(CO)cc1`, the z-score was -0.577.

`COC(=O)c1c2oc(c1C(=O)OC)C(=O)N(Cc1ccccc1)Cc1cn(nn1)C[C@H](Cc1ccccc1)NC(=O)N[C@H](CO)CC2`: the z-score is 0.0108.

With `[N-]=[N+]=NCc1ccccc1[C@H]1OC(c2ccc(OCCCO)cc2)=N[C@@]1(CCS(=O)(=O)c1ccccc1)C(=O)N1CCCCC1`, the z-score is 3.75.

Consider `O=C(CS)NCCCCCNC(=O)[C@@H]1C[C@@H]2C(=O)N3CCC[C@H]3C(=O)N2[C@@H]1c1cccc(OCCO)c1`, for which the z-score is -0.153.

On to `COCCOC(=O)N1C(=O)[C@@]2(c3cc(C#CCCO)ccc31)[C@H](C(=O)Nc1nc3ccccc3s1)[C@H]1C(=O)O[C@H](c3ccccc3)[C@H](c3ccccc3)N1[C@@H]2c1ccccc1OCCO`, for which the z-score is 3.64.

As to `C[C@@H]1NC(=O)[C@@]23C(=O)N[C@@H](Cc4ccccc4)C2[C@H](C)[C@@]2(C)O[C@H]2C3/C=C/C/C=C\CNC(=O)[C@@H]2CCCN2C1=O` (some centres undefined), the z-score was -0.524.

With `CCC[C@@H]1C[C@@]1(CCC)[C@@H](NC(=O)OCc1ccccc1)c1ccc(-c2ccccc2)cc1`, the z-score is -0.0091.

In the case of `CC[C@H]1C2=C3C(CC[C@H]4C(OCc5ccc(F)cc5C(F)(F)F)OC[C@](C)([C@@H]34)N(C(=O)OC(C)(C)C)C2)C(COC)C1COC` (some centres undefined), the z-score was 0.153.

For `CC(C)(C)OC(=O)CC[C@@]1(C(=O)NCc2ccccc2)N=C(c2ccc(OCCCO)cc2)O[C@@H]1c1ccccc1N=[N+]=[N-]`, the z-score is 3.64.

For the molecule `CCC(CC)C(O)C1C=CC2C(=O)N(c3ccccc3)C(=O)C2N1Nc1ccc(C(C)C)cc1` (centres undefined), the z-score is 1.23.

As for `C[C@H]1NC(=O)[C@@]23C(=O)N[C@@H](Cc4ccccc4)C2[C@H](C)[C@@]2(C)O[C@H]2C3/C=C/C/C=C\CNC(=O)[C@H](Cc2ccccc2)NC1=O` (some centres undefined), the z-score is 0.952.

For the molecule `COCCOC(=O)N1C(=O)[C@@]2(c3cc(C#CC4=CCCCC4)ccc31)[C@H](C(N)=O)[C@H]1C(=O)O[C@H](c3ccccc3)[C@H](c3ccccc3)N1[C@@H]2c1ccccc1OCCO`, the z-score was 1.99.

In the case of `CCOC(=O)C[C@H]1[C@H](OC(=O)c2cc3ccccc3oc2=O)[C@@H](NC(=O)c2ccc(-c3ccccc3)cc2)c2cc(OCCCO)ccc2N1C(=O)c1ccc2ccccc2n1`, the z-score is 1.14.

On to `COC(=O)[C@@]1(Cc2ccc(F)cc2)[C@H]2c3cc(C(=O)N(C)C)n(Cc4cc(F)cc5c4OCOC5)c3C[C@H]2CN1C(=O)c1ccccc1`, for which the z-score is 1.78.

On to `COC(=O)[C@@]1(Cc2ccccc2)[C@@H]2C(=CC(=O)[C@H]2CC(=O)C(=O)N(C)C)CN1C(=O)c1ccccc1`, for which the z-score was -0.251.

Consider `CN1C(=O)C2C=CC(C(O)c3ccc(F)cc3)N(Nc3ccccc3)C2C1=O` (centres undefined), for which the z-score is 1.97.

For `CCCC[C@@H]1C[C@H]1[C@@H](NC(=O)c1ccccc1)c1ccc(C(F)(F)F)cc1`, the z-score was 0.151.
